Screening results from PubChem.
Pf Dd2 inh = qHTS Primary assay for Inhibitors of Plasmodium falciparum Dd2 growth in vitro. P. falciparum Dd2 growth, SYBR Green, 72 h. Potency, µM (titrated, usually from 28.9 µM), for inactives: top-dose activity, negative = inhibition, hits mostly inhibitors. actives 4.3% (n = 120,000); active = well fitted inhibition curve with a large enough effect;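 note: plate controls were DMSO vehicle for no effect and reference drug for full effect; nearly all actives have a fitted effect of over 65% in size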
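Infected erythrocytes (Dd2, 0.3% parasitemia, 2.5% hematocrit final) are added to compound in RPMI-1640/Albumax II medium, grown 72 h at 37C in low oxygen, then lysed with saponin/Triton-X containing SYBR Green and read by fluorescence.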
Starred values were filed as active, the others as inactive; i = inactive; [ ] = dose if it differs, or a comment. Shown is part of a subset that was picked to be rich in hits. Potency is the fitted concentration of half-maximal effect.

SMILES	Pf Dd2 inh
CCCNC(=O)CN1C(=O)COc2ccc(S(=O)(=O)N3CCC(C)CC3)cc21	-21%
CCc1ccc(N2CC(c3noc(-c4cc(OC)c(OC)c(OC)c4)n3)CC2=O)cc1 (configuration not stated)	10%
Cc1ccc2sc(N(CCCN(C)C)C(=O)c3ccco3)nc2c1C	8.9µM*
COCCN1C(=O)CO[C@H]2CN(c3nccc(OC)n3)C[C@H]21	-2%[44.1 µM]
COc1ccc(CN2C[C@@H](F)[C@@H](OCc3nc4ccncc4[nH]3)C2)cn1	-15%[44.1 µM]
CC(=O)N1Cc2ccccc2CC2(CCCN(C)C2)C1 (configuration not stated)	-7%[44.1 µM]
CCOc1ccccc1C1NC(=O)N(CC(=O)Nc2cccc(Cl)c2)C2=C1C(=O)OC2 (configuration not stated)	i
CC1=C[C@@H](CN2CCC(CO)CC2)[C@H](C(C)C)C[C@H]1Cc1nnc(-c2ccc([N+](=O)[O-])cc2)o1	3.5µM*
O=C(Cc1ccccc1)Nc1ccc([C@H]2OCC(=O)N[C@@H]2CO)cc1	28%[44.1 µM]
COc1ccc(NC(=O)N2CCN(Cc3nc4ccc(C)cc4o3)CC2)cc1OC	30%
c1coc(-c2nc3ccccn3c2Nc2ccc3c(c2)OCCO3)c1	i
O=C(Nc1cc(F)cc(F)c1)c1cnc(-c2ccc(F)cc2)nc1-c1ccncc1	10µM*
CCOC(=O)CSc1ccc2nnc(CCNS(=O)(=O)c3ccccc3)n2n1	-10%
CC(=O)Nc1ccc(C(=O)N2CCC3(CC2)CN(C(=O)NC(C)C)Cc2ccccc2O3)cc1	13%
COc1cccc(C(=O)N2CCC(N3C[C@H](O)C[C@H]3C(=O)NCCN3CCCC3)CC2)c1	-6%
COc1cc(NC(=O)c2oc3c(c2C)-c2nn(Cc4cccc(Cl)c4)cc2CC3)cc(OC)c1	-28%
CS(=O)(=O)N1CC2(CCCN2Cc2ccc(Cl)cc2)Cc2ccccc21 (configuration not stated)	-20%
Cc1occc1-c1nc2ncccc2[nH]1	-13%[44.1 µM]
O=C(Cc1ccccc1)N1CCC(c2noc(-c3cnccn3)n2)C1 (configuration not stated)	i[5.79 µM]
COc1ccc(N2CCN(C(CNC(=O)CC(C)C)c3ccc4c(c3)OCO4)CC2)cc1 (configuration not stated)	5.6µM*
COc1ccccc1-c1ccnc(-c2nnc(C)n2CCN2CCOCC2)c1	i
O=C(NCc1ccccc1)C1(CCO)CC12CCOCC2 (configuration not stated)	0%
CCOc1ccc(C(=O)Nc2cccc(-c3nnc4n3CCCC4)c2)cc1	1.6µM*
O=C(NCc1ccnc2[nH]ccc12)c1ccc2c(c1)OCO2	3%[44.1 µM]
Cc1ccc(S(=O)(=O)N2CCCC(Cn3c(C)nc4cccnc43)C2)cc1 (configuration not stated)	-6%
SMILES	Pf Dd2 inh
CNC(=O)CCC1CCCN(S(=O)(=O)c2cccc(F)c2)C1 (configuration not stated)	-8%
O[C@@H]1CCN(c2nccc(C3(c4ccccc4Cl)CCNCC3)n2)C1	-17%
NC(=O)C1CCN(c2cc(-c3noc([C@@H]4CCCN4Cc4ccccc4F)n3)ccn2)CC1	i
CCCCN(C)CCCNC(=O)c1ccc2nc(N3CCCCC3)sc2c1	8.9µM*
COC1CCOC2(CCN(C(=O)Cn3c(=O)oc4ccccc43)CC2)C1 (configuration not stated)	31%
CN(C)c1ccc(CN2CCC3(CC2)COc2ccccc2C(=O)N3)cc1	1.1µM*
Cc1cc(-c2ccc(C)c(S(=O)(=O)NCC3CCN(Cc4ccccc4F)CC3)c2)on1	i
O=C(c1cc(=O)[nH]c2cc(F)ccc12)N1CCCC(CCc2ccc(F)cc2)C1 (configuration not stated)	-16%
O=C(c1ccc2c(c1)N(Cc1cccc(Cl)c1)C(=O)c1ccccc1S2(=O)=O)N1CCCCC1	-11%
Fc1cccc(CN2CCCC3(CCN(c4cnccn4)C3)C2)c1F (configuration not stated)	-4%
CCCCN1C(=O)[C@@H]2C[C@@H](O)CN2C2(CN(C3CCN(C(C)=O)CC3)C2)C1=O	11%[44.1 µM]
COc1cc(Cl)c(C)cc1NC(=O)C1CCCN(c2ncnc3onc(-c4ccc(F)cc4)c23)C1 (configuration not stated)	11µM*
CCCCN(C)CCCNC(=O)C1CCN(c2nc3ccc(CC)cc3s2)CC1	11µM*
CC(=O)Nc1ccc(N(C(=O)Cn2nnc3ccccc32)C(C(=O)NCc2ccccc2)c2ccc(C)cc2)cc1 (configuration not stated)	11µM*
CCC(C)Cn1c(COc2ccc(OC)cc2)nc2ccccc21 (configuration not stated)	i
O[C@@H]1C[C@@H](c2nc(-c3cccnc3)no2)N(Cc2cc3ccccc3o2)C1	-15%[44.1 µM]
Cc1nc2ccccc2n1Cc1cc(C(=O)N(C)CCOc2ccccc2)n[nH]1	-16%
O=C(Nc1ccc(N2CCOCC2)cc1)C1(CCO)CCN(c2ncccn2)C1 (configuration not stated)	-25%
CCCn1cc(S(=O)(=O)c2ccc(CC)cc2)c(=O)c2cc(F)c(N3CCN(C)CC3)cc21	7.1µM*
Cc1ccc(-c2noc(CSc3nnc(Cc4ccccc4)n3-c3cccc(C)c3)n2)cc1	9%
CCN(CC)Cc1cnc2c(C(=O)N3CCN(c4ncccn4)CC3)cnn2c1	9%
